SMILES strings stand for the structures. The full ranking holds about 110,000 compounds; the median of “z-score” is about -0.1, and the highest 2% start at about 2. The entries come from a sample that favours the highest values as a whole. Active and inactive are the calls of the source.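 How the source made its calls: active means z-score in the third read window above 3 or below -3; inactive means the rest.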

In the experiment the target is Metabotropic glutamate receptor 8 (Rattus norvegicus) (UniProt P70579). Nature of the experiment: rat mGluR8 modulators via GIRK flux, primary screen, cell-based, thallium flux, HTS (AID 488969). The conditions noted are these: HEK293 rat mGluR8, GIRK (G protein-gated inwardly rectifying potassium channel) thallium flux, FluoZin2; at 10 µM; stronger effect = higher value; submaximal glutamate (EC20) added with thallium.
Chain of Metabotropic glutamate receptor 8 (Rattus norvegicus) (P70579 whole entry, looked up): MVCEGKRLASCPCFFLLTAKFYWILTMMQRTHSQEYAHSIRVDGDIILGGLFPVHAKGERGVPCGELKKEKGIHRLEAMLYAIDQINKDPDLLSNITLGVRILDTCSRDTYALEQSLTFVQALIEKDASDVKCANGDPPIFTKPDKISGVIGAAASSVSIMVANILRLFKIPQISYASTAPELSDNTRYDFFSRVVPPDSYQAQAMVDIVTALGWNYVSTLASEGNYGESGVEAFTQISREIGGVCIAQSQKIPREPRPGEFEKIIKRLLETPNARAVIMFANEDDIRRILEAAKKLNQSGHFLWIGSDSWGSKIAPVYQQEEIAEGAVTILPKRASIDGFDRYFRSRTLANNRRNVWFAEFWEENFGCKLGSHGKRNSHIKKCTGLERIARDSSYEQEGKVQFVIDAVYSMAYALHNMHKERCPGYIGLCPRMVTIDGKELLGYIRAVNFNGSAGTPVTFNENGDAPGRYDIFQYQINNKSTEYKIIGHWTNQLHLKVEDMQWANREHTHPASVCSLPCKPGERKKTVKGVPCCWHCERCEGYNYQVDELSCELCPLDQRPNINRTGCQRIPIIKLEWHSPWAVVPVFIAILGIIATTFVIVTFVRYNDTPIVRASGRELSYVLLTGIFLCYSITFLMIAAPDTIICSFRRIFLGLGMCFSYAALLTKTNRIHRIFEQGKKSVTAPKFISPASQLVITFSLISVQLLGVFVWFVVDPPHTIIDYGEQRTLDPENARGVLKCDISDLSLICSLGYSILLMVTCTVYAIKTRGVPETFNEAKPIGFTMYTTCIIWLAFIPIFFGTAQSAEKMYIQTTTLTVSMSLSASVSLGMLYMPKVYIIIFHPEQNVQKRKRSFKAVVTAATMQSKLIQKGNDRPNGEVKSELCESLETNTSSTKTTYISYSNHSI
`CCOc1ccc(-c2cn3ccccc3n2)cc1[N+](=O)[O-]` showed a z-score of 0.461.
The same measure for `COc1ccc(C(=O)N2N=C(c3cccc(OC)c3)CC2(O)C(F)(F)F)cc1` (centres undefined): 0.326; for `Cc1c(CCOC(=O)CC23CC4CC(CC(C4)C2)C3)sc[n+]1CC(=O)c1ccc(Br)cc1`: 0.0917.
`CCOC(=O)Cn1c(=N)n(CCOc2ccc3ccccc3c2)c2ccccc21` returned a z-score of 1.25.
As for `Cc1ccc(CC2CC(=O)N(c3nc4ccccc4n3C)C2=O)cc1` (centres undefined), the z-score was -0.156.
The compound `Cc1ccc(N(CC(=O)Nc2ccccc2C(=O)N2CCOCC2)S(C)(=O)=O)cc1` returned a z-score of 0.00258.
Consider `Cc1cccc(OCC(O)Cn2c(=N)n(CCN3CCCCC3)c3ccccc32)c1` (centres undefined), for which the z-score was 5.06 (active).
With `Cc1sc2nc(C(C)C)nc(SCC(=O)NCc3ccco3)c2c1C`, the z-score is 17 (active).
`CCn1nnc(NC(=O)COc2cc(C)ccc2C(C)C)n1` had a z-score of -0.0287.
The same measure for `CCn1c(C)cc(/C=C2/SC(=S)NC2=O)c1C`: 0.271.
The value for `COc1ccccc1N1CCN(CCCC(=O)c2ccc(F)cc2)CC1` was -0.123.
The compound `Cc1cc(C)n(-c2ccc(C)c(Cl)c2)n1` returned a z-score of -0.078.
The value for `CCN(CC)S(=O)(=O)c1cccc(-c2nnc(SC(C)C(N)=O)n2CCc2ccccc2)c1` (centres undefined) was -0.152; that for `CC1=NN(C(N)=S)C(=O)C1N=Nc1ccc(C)cc1C` (centres undefined) was 13.2 (active); that for `O=C1C(=O)N(CNc2cccnc2)c2ccccc21` was -0.21.
`O=C(O)C1CC=CCC1C(=O)NCc1ccc2c(c1)OCO2` (centres undefined): the z-score is -0.618.
The value for `CCCCN(CC)CCCNC(=O)CC1Nc2ccccc2NC1=O` (centres undefined) was 0.0522; that for `CCN1C(=O)/C(=C\N(C)C)NC1=S` was -0.121; that for `CN1/C(=C\C(=S)NC(=O)c2ccc([N+](=O)[O-])cc2)C(C)(C)c2ccccc21` was 0.213.
Compound `O=C(NCc1ccc(-c2nc3ccccc3s2)cc1)c1ccco1` had a z-score of -0.111.
In turn, `COc1ccc(CNC(=O)CN(Cc2ccc(C)cc2)S(=O)(=O)c2ccc(Cl)cc2)cc1` gave a z-score of 0.0059.
Regarding `O=C(O)C1C2C=CC3(CN(C4CCCC4)C(=O)C13)O2` (centres undefined), the z-score was found to be 2.75.
Compound `COc1cccc(C(=O)OCc2ccccc2C#N)c1O` had a z-score of -0.163.
As to `COc1ccc(CCNC(=O)c2sc3ccccc3c2Cl)cc1OC`, the z-score worked out at -0.565.
`CCCN(CCC)C1=N/C(=C\c2ccco2)C(=O)N1c1ccccc1` gave a z-score of -0.536.
The same measure for `O=C(N/N=C/c1ccc(Cl)cc1)Nc1ccccc1`: -0.0155; for `Cc1nnc(SCC(=O)N2c3ccccc3C(C)(c3ccccc3)CC2(C)C)s1` (centres undefined): 0.611; for `O=C(CCc1c[nH]c2ccccc12)NCc1ccc2c(c1)OCO2`: -0.143.
The same measure for `O=C(C[n+]1cc(-c2ccccc2)n2c1CCC2)OCc1ccccc1`: 5.17 (active); for `Cc1ccc2cc3cc(C(=O)N4CCN(Cc5ccccc5)CC4)sc3nc2c1`: 0.586; for `CCOC(=O)CN1C(=O)C(C)(C)Oc2ccc(C(=O)Nc3ccccc3OC)cc21`: 2.42.
The same measure for `CCCn1c(CCNC(=O)c2cccs2)nc2ccccc21`: -0.594; for `COc1cccc(/C=c2\s/c(=C/C(=O)c3ccc(C)cc3)[nH]c2=O)c1OC`: 1.51.
The compound `CCN(CC)C(=O)NC(c1ccc(C)c(F)c1)C(Cl)(Cl)Cl` (centres undefined) showed a z-score of -0.501.
The value for `Cc1ccc(/C=N/n2c(-c3cccnc3)n[nH]c2=S)s1` was -0.311; that for `O=C(c1cccc(F)c1)N1CCN(C(=O)c2cc(-c3ccc(Cl)cc3Cl)on2)CC1` was 3.48 (active); that for `O=C(NCCCn1ccnc1)C(Cc1ccc([N+](=O)[O-])cc1)N1C(=O)c2ccccc2C1=O` (centres undefined) was 2.67.
`COc1ccccc1NC(=O)c1cccc(NC(=O)c2ccco2)c1` displayed a z-score of -0.669.
For `OC(COCc1ccccc1)CN1CCN(c2ccccc2)CC1` (centres undefined), the z-score came out at 0.802.
The value for `Clc1ccc2c(c1)-c1nnc(Br)n1-c1ccccc1S2` was -4.38 (active); that for `Cc1cccc(NC(=O)c2cc(NC(=O)c3ccccc3)ccc2N2CCCCC2)c1` was -0.201; that for `CN1CCN(CC(O)COCc2ccc3c(c2)OCO3)CC1` (centres undefined) was 0.1.
Regarding `Cc1ccc(-n2cc[nH]c2=S)cc1C`, the z-score was determined as 1.42.
The value for `S=c1[nH]nc(-c2ccco2)n1/N=C/c1cccc(Cl)c1Cl` was 5.73 (active); that for `CCNC(=S)N/N=C/c1c(Cl)cccc1Cl` was 5.15 (active); that for `C=CCOC(=O)Nc1c(C(=O)OC)[nH]c2ccc(Cl)cc12` was -0.103.
Regarding `CCCOc1ccc(N2C(=O)CC(N(CCc3ccc(OC)cc3)C(=O)c3cccc(F)c3)C2=O)cc1` (centres undefined), the z-score is -0.214.
The value for `CSc1nccc(Oc2ccc(C#N)cc2)n1` was -0.172.
The same measure for `CC(=O)N1N=C(c2ccc(C)cc2)OC1c1ccc(C(C)C)cc1` (centres undefined): -0.402; for `Cc1ccc(N(C(=O)CS(=O)CC(=O)Nc2ccc(F)cc2)C(C(=O)NC2CCCCC2)c2ccco2)cc1` (centres undefined): -0.219.
On to `O=c1[nH]c2sc3c(c2c(=O)n1Cc1ccccc1)CCC3`, for which the z-score was -0.117.
The value for `COC(=O)Nc1cc(C)nc2ccccc12` was 0.301.
As to `CCn1cc(C2=NC(C)(C)CO2)c2ccccc21`, the z-score was -0.521.
Regarding `O=c1cc(CN2CCN(CCO)CC2)c2cc3c(cc2o1)CCC3`, the z-score was 0.804.
`O=C(NCc1ccccn1)c1cc(-c2ccc(-c3ccccc3)cc2)nc2ccccc12` yielded a z-score of -0.368.
Compound `CCC(=O)Nc1ccc(NC(=S)Nc2ccccc2)cc1` registered a z-score of -0.362.
For `O=c1[nH]cnc2c1sc1nc3c(c(-c4ccc(Cl)cc4)c12)CCC3`, the z-score was found to be -0.722.
Regarding `Nc1c(C(O)(C(F)(F)F)C(F)(F)F)cc(C(O)(C(F)(F)F)C(F)(F)F)c2ccccc12`, the z-score turned out to be 0.066.
For `O=C(c1ccc(-c2ccccc2)cc1)N1CCN(c2ncccn2)CC1`, the z-score is 3.97 (active).
The same measure for `Cc1ccc(C)c(NC(=O)c2cnn3ccccc23)c1`: -0.0235.
For `S=C(Nc1ccc(Oc2ccccc2)cc1)NC1CCCCCC1`, the z-score was 0.425.
For the compound `O=C(CSc1nc(-c2ccc(F)cc2)cc(C(F)(F)F)n1)NCCN1CCOCC1`, the z-score is 0.00416.
In turn, `CCCCSc1nc(O)c(Cc2ccccc2)c(=O)[nH]1` yielded a z-score of 0.379.
As for `CCCCN1C(=O)c2ccccc2C1C(=O)NC1CCCC1` (centres undefined), the z-score is 3.2 (active).
The value for `O=C(Nc1ccc2c(c1)OCO2)C1CCN(Cc2cnn(-c3ccccc3)c2-n2cccc2)CC1` was -0.13.
The value for `Cc1cccc(/C=C2\CS/C(=C\c3cccc(C)c3)C2=O)c1` was -0.0758.
The same measure for `Cc1cccc(Cn2c(C(C)O)nc3ccccc32)c1` (centres undefined): -0.101; for `Cc1ccc(S(=O)(=O)NCCNC(=O)C2CCCNC2=O)cc1` (centres undefined): 2.41; for `NNC(=O)c1cnn(Cc2ccccc2)c1N`: 0.0742.
Consider `O=S(=O)(N/N=C/c1ccc(OC2CSC2)cc1)c1ccccc1`, for which the z-score was -0.00217.
The same measure for `O=C(COC(=O)C1CC2C=CC1C2)Nc1ccccc1` (centres undefined): 0.0334.
As to `COc1ccc(CNC(=O)Cc2csc(Nc3nc(=S)[nH]c4ccccc34)n2)cc1`, the z-score is 8.83 (active).
Compound `COCc1c(C(=O)N2CCN(c3ccc(C(F)(F)F)cn3)CC2)oc2ccccc12` had a z-score of -0.0186.
The same measure for `Cc1cc(C)n(-c2ccc(C(=O)OCC(=O)Nc3ccc(Cl)cc3[N+](=O)[O-])cc2)n1`: -0.362; for `CCOC(=O)N1CCC(NC(=O)C2CCN(c3ccc(N4CCOCC4)nn3)CC2)CC1`: -0.202.
In the case of `CCCCN1C(=S)SC(C)(C)C1/[N+]([O-])=C/c1cccnc1` (centres undefined), the z-score was -0.00445.
`CCOC(=O)c1c(NC(=O)CSc2nnc(CNc3ccc(Cl)cc3)o2)sc(C)c1C` came in with a z-score of -0.783.
The same measure for `CC1=C(C(N)=O)C(c2cccs2)n2nc(-c3cccc(Cl)c3)nc2N1` (centres undefined): 2.14.
Compound `Cc1cccc(Nc2nc(N)c([N+](=O)[O-])c(N3CCCC(C)C3)n2)c1` (centres undefined) yielded a z-score of -0.0648.
On to `Cc1ccccc1-c1noc(-c2ccc(Cl)cc2)n1`, for which the z-score is -0.0855.
`S=C(Nc1ccccc1)Nc1nc2ccccc2n1CCOc1ccc(Cl)cc1`: the z-score is 1.72.
The same measure for `COC(=O)c1c(C)[nH]c(C(=O)OCC(=O)NCC(C)C)c1C`: -0.00108.
Take `CCCCOC(=O)c1ccc(NC(=S)NC(=O)c2c(Br)c(C)nn2C)cc1`: the z-score is 4.24 (active).
Compound `CCN(CC)S(=O)(=O)c1ccc(/C=C/C(=O)Nc2ccc(F)c(F)c2F)cc1` returned a z-score of -0.0872.
Regarding `CC(C)Oc1cccc(C(=O)NC(=S)Nc2ccccc2)c1`, the z-score is 3.26 (active).
Consider `Cn1ncc2c(=O)n(CC(=O)NC34CC5CC(CC(C5)C3)C4)cnc21`, for which the z-score was -0.265.
`COc1ccc(-c2nc(N)nc(C)c2Oc2ccccc2Br)c(O)c1` displayed a z-score of -0.381.
`CCN(CC)CCCNC(=O)c1cc(-c2ccc(Cl)cc2)on1` came in with a z-score of 1.7.
On to `COc1ccccc1Nc1ccc(Nc2ccccc2OC)nn1`, for which the z-score came out at 2.82.
As for `Cc1onc(-c2ccccc2)c1C(=O)Nc1nc2c(s1)CCCC2`, the z-score came to 0.165.
In turn, `CCOC(=O)c1cc2sccc2n1CC(=O)N1CCCC1` gave a z-score of -0.278.
Turning to `O=S(=O)(Nc1ncccn1)c1ccc(Nc2ncnc3ccccc23)cc1`, the z-score was 0.439.
Take `CCOc1cccc(C(=O)Nc2cccc(-c3nnc(-c4ccc(C)cc4)o3)c2)c1`: the z-score stood at 0.689.
In turn, `COc1ccc(NCC(=O)Nc2ccccc2C#N)cc1Cl` yielded a z-score of -0.204.
`Cc1nonc1OCC(C)(COc1nonc1C)NC(=O)c1ccc(Cl)cc1` returned a z-score of -0.0555.
In turn, `C/C(Cl)=C\Cn1c(NCCCn2ccnc2)nc2c1c(=O)n(C)c(=O)n2C` yielded a z-score of -0.632.
Turning to `O=C(c1ccccc1CCc1ccccc1)N1CCN(c2ccccn2)CC1`, the z-score was found to be 2.38.
Take `Cc1cccc(/C=N/n2c(-c3ccncc3)n[nH]c2=S)c1`: the z-score was -0.531.
`O=C(Nc1ccccc1)N1CCN(c2ccc(C(F)(F)F)cn2)CC1` registered a z-score of -0.362.
In the case of `O=C(CSc1cc(Cl)ccc1Cl)NCC1CCCO1` (centres undefined), the z-score is -0.0958.
In turn, `Cc1ccccc1-n1c(SCc2csc(Nc3ccccc3)n2)nnc1-c1cccnc1` returned a z-score of -0.897.
As for `COc1ccc(CNC(=O)c2cnc3n(c2=O)CCS3)cc1`, the z-score was -0.183.
The compound `O=C(NC(=S)Nc1ccccn1)c1ccc([N+](=O)[O-])cc1` yielded a z-score of 0.166.
As for `CCOC(=O)N1CCN(C(=O)CSCC(=O)Nc2nc(-c3ccc4c(c3)OCO4)cs2)CC1`, the z-score is -0.296.
With `Cc1ccccc1C(=O)NNC(=S)NC(=O)c1ccccc1`, the z-score is 3.78 (active).
The same measure for `O=C(NCc1ccco1)c1cc(-c2cccc(Cl)c2)on1`: 0.0775; for `COc1ccc(N(CC(=O)Nc2nc3ccc(C)cc3s2)S(=O)(=O)c2c(C)nn(C)c2C)cc1`: 2.44; for `Clc1ccc(C2=C3CCCCn4c(-c5ccccc5)c[n+](c43)C2)cc1`: 0.498.
Take `COc1ccc(C(=O)N2CCN(C3CCCCC3)CC2)c(OC)c1`: the z-score worked out at -0.579.
In turn, `C=C(C)C(C)(C#CCN1CCCC1)OC(C)=O` (centres undefined) displayed a z-score of -0.061.
With `CC1CCC(NC(=O)CC2Oc3ccccc3NC2=O)CC1` (centres undefined), the z-score came to -0.471.
Regarding `CCOC(=O)N1CCN(c2nnnn2-c2ccccc2)CC1`, the z-score is -0.14.
In turn, `Cc1cnc(C(=O)Nc2cc(S(=O)(=O)N3CCOCC3)ccc2N2CCN(C)CC2)cn1` gave a z-score of 0.0173.
In the case of `Cc1cc(C)n(C(=O)c2ccc(C)c(F)c2F)n1`, the z-score was -0.238.
